Assay outcomes: PubChem, National Center for Advancing Translational Sciences (NCATS)
Rows were chosen to be rich in hits. Some 3.1% of all compounds tested hit in one or more screens of this group.
Tau FP inhib – blocks human tau fibril formation measured by polarization. P10636. K18 P301L tau heparin fibrillization, Alexa594 FP, 6 h. Potency, µM (series often up to 57.7 µM), without a hit: at the highest dose activity, negative = inhibition, hits mostly inhibitors. 280,000 tested, 0.39% active; also: nearly all actives have a fitted effect of over 55% in size
Target sequence (P10636 561-689 P618L limits assumed): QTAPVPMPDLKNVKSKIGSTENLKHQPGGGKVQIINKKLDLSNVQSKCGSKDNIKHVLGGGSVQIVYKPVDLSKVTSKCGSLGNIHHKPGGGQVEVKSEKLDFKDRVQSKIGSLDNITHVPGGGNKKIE
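Compound effects on tau fibrillization are measured by Alexa 594 fluorescence polarization (ex 555, em 632 nm). K18 P301L tau is used at 15 uM with 0.24 uM labeled tracer, and 20 uM heparin induces aggregation over 6 hr at 37 C.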
TRb SRC2 PPI – TRbeta-SRC2 interaction inhibition; 280,000 tested, 0.065% active; P10828; TRbeta-SRC2 peptide binding, fluorescence polarization; receptor liganded with 1 µM T3; Potency, µM (titrated, usually from 106 µM), inactives show at the highest dose activity change, negative = inhibition, most hits filed as inhibitors; AID 1469;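 also: plate controls were bound peptide for no effect and peptide without receptor for full effect; nearly all actives have a fitted effect of over 50% in size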
Target sequence (P10828 whole entry, looked up): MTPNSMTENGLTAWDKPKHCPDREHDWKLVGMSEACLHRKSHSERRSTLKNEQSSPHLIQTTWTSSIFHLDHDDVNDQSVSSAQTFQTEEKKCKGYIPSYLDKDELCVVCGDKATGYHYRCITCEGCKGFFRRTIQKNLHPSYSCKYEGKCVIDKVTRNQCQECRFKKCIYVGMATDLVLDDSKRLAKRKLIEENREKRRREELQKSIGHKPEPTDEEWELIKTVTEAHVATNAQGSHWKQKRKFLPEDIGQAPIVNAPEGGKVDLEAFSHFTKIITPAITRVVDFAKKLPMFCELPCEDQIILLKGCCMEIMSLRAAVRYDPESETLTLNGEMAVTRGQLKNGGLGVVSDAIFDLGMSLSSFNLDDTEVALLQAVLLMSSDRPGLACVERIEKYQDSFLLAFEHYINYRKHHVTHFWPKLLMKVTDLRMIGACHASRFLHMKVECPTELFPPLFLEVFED
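Quantitative HTS by FP: 0.6 uM TRb LBD, 20 nM labeled SRC2 20-mer, 1 uM T3, 5% DMSO; 5 hr ambient incubation; % activity per concentration and potencies from concentration series.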
Tau fibril ThT – inhibitors of human tau fibril formation, thioflavin T binding | P10636 | recombinant tau K18 P301L, heparin-induced fibrillization, ThT fluorescence | Potency, µM (doses to about 57.4 µM), for the others: at the highest dose activity, negative = inhibition, usual class: inhibitors | 270,000 tested, 2.1% active; also: nearly all actives have a fitted effect of over 55% in size
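Heparin-induced fibrillization of the P301L-mutant K18 repeat-domain fragment of human tau was followed by ThT binding in quantitative high-throughput format.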
TR SRC2 fluor cs – counter-screen for TRb-SRC2 inhibitors: fluorescence interference; TRb/SRC2 Texas Red total fluorescence interference; Potency, µM (top dose mostly 106 µM), inactives show top-dose fluorescence change, negative = quenching; 280,000 tested, 0.29% active; AID 1479; active = well fitted curve in either direction with a large enough effect; inconclusive = small, poorly fitted or top-dose-only effect
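Human TRβ ligand-binding domain (0.6 uM) and Texas Red SRC2 peptide (20 nM) in Tris buffer with 1 uM T3 and 5% DMSO were incubated with pinned compound for 5 hr at ambient temperature. Total fluorescence was computed as S + 2P (555/632 nm).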
Tau fluor cs – counter-screen for tau fibril formation inhibitors | tau K18 P301L (four-repeat tau fragment) Alexa594 fluorescence, heparin fibrillization | Potency, µM (highest dose often 57.7 µM), without a hit: at the top dose activity change, negative = decrease | 280,000 tested, 0.93% active; also: nearly all actives have a fitted effect of over 55% in size
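Human K18 P301L tau (15 uM unlabeled plus 0.24 uM Alexa 594-labeled, final) in 100 mM sodium acetate pH 7 was mixed with compound and 20 uM heparin and incubated 6 hr at 37 C.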
* hit, by the source's call; ? = inconclusive; / = no result shown; ! = not active in a repeat; [ ] = dose if it differs, or a comment. Unless noted, calls follow the shape of the dose curve; as a rule, active = well fitted curve in the direction sought with a large enough effect; inconclusive = small, poorly fitted or top-dose-only effect, or another doubt; inactive = no such curve, though single readings can be large; an effect the other way counts as inactive or inconclusive. Unless noted, % is scaled to controls: 0 for no effect and ±100 for the full control effect; potency is read from the fitted curve at half-maximal effect.

SMILES | Tau FP inhib | TRb SRC2 PPI | Tau fibril ThT | TR SRC2 fluor cs | Tau fluor cs
CCOC(=O)C1=C(C)Nc2sc(C(=O)c3ccc(F)cc3)c(N)c2C1c1ccc(C(=O)OC)cc1 (stereo not given) | ? | 8% | -2% | -3% | 16µM*[quencher]
CCCc1cc(=O)[nH]c(SCC(=O)Nc2ccc([N+](=O)[O-])cc2C#N)n1 | 5% | 1% | 14µM* | -1% | ?
O=C(Nc1nc2ccc3ccccc3c2s1)c1ccc(N2CCCCC2)c([N+](=O)[O-])c1 | 3% | -10% | 4µM* | -3% | -19%
COc1cccc(CNc2sc3c(c2C(=O)Nc2ccc(OC)cc2OC)CCC3)c1 | -4% | -4% | ? | 1% | -26%
Cc1ccc(N=Nc2c(C)[nH]n(-c3ccccc3)c2=O)c(C)c1 | -4% | -1% | -18% | -1% | 11%[2.34 µM]
COc1ccc(-c2nc(CSc3nc4ncccc4[nH]3)c(C)o2)cc1OC | 0% | -3% | -14% | ? | -1%
O=C(NC1CCCCCC1)C1CCN(C(=O)N2CCOc3ccc(Cl)cc32)CC1 | ? | 1% | 22µM* | 4% | ?
CCCCN(CCCC)S(=O)(=O)c1ccc(NC(=O)c2cccs2)cc1 | 14µM* | 8% | -4% | 1% | ?
N#CCSc1nc(Nc2ccc3c(c2)OCO3)c2ccccc2n1 | 2% | 6% | -17% | -4% | ?
O=C(CSc1nnc(CNc2ccccc2)o1)N1CCc2ccccc21 | 2% | -8% | -6% | 0% | -6%
CCC12CCCN3CCc4c(n(c5ccccc45)C(O)(C(=O)OC)C1)C32 (stereo not given) | ? | 2% | 18µM* | 2% | ?
C/C(CC(=O)N1CCN(C=O)CC1)=N\NC(=O)c1cc2ccccc2cc1O | ? | 30% | 25µM* | 45µM*[quencher] | ?
Cc1oc2c(cc(NS(=O)(=O)c3ccc(C(C)C)cc3)c3ccccc32)c1C(=O)O | 6% | 0% | ? | -22% | -14%
O=S(=O)(c1ccccc1)c1nc(-c2cccs2)oc1SCc1ccccc1Cl | ? | 10% | -9% | 0% | ?
O=C(Nc1ccccc1)Nc1cccc(C(F)(F)F)c1 | ? | 0% | 1% | 1% | -30%
Cc1ccc(C)c(C(=O)COc2ccc(C)nc2[N+](=O)[O-])c1 | ? | 2% | 16µM* | -4% | ?
CCOC(=O)c1c(C)[nH]c(C)c1S(=O)(=O)N1CCCC(C(=O)N2CCN(c3cccc(Cl)c3)CC2)C1 (stereo not given) | 9% | 3% | ? | -1% | ?
CN(C)C1(CNC(=O)COc2ccc([N+](=O)[O-])cc2)CCCCC1 | 2% | -13% | 5% | ? | 1%
Cc1ccccc1Cn1c2ccccc2c2cnn(CC(=O)NCCc3ccccc3)c(=O)c21 | -6% | 5% | ? | -5% | -8%
CSc1nc(NCCOCCO)c2sc3nc(-c4ccco4)c4c(c3c2n1)CCC4 | -8% | 8% | ? | ? | -8%
O=C(N/N=C/c1cc(Cl)cc([N+](=O)[O-])c1O)NC12CC3CC(CC(C3)C1)C2 | 3% | 1% | 13µM* | -3% | ?
O=C(Nc1nnc(S(=O)(=O)N2CCCCC2)s1)c1ccccc1Br | 3% | -6% | ? | -20% | -9%
Oc1c(Cl)cc(Cl)cc1Sc1cc(Cl)cc(Cl)c1O | 0% | ? | 14µM* | ? | ?
COC(=O)C1=C[C@@H](C(=O)OC)C2C3=C(C(=O)[C@@]2(C)NC(=O)c2ccccc2)[C@H](c2ccccc2)n2c(=O)n(-c4ccccc4)c(=O)n2[C@@H]3C1 (stereo not given in full) | / | 0% | / | -1% | /
Cc1cccc2c(N=Nc3ccc(S(=O)(=O)Nc4cccc(Cl)c4)cc3[N+](=O)[O-])c(O)[nH]c12 | 4% | -4% | ? | -4% | 5.6µM*[quencher]
SMILES | Tau FP inhib | TRb SRC2 PPI | Tau fibril ThT | TR SRC2 fluor cs | Tau fluor cs
COc1ccccc1C1CCN(c2cc(O)ccc2[N+](=O)[O-])CC1 | ? | -2% | 20µM* | -3% | ?
Cc1cc(O)c(NC(=S)NC(=O)c2ccc(-c3ccc(Cl)cc3)o2)cc1C | ? | 27% | 11µM* | -27% | 7.9µM*[quencher]
CN(C)c1ccc(/C=C2\SC(=S)N(Nc3ncc(C(F)(F)F)cc3Cl)C2=O)cc1 | -14% | -2% | ? | 7% | -14%
Cc1ccccc1OCC(=O)Nc1nnc(S(=O)(=O)N(C)c2ccccc2)s1 | -11% | 3% | ? | -11% | -16%
COc1ccc2c(c1)Cc1sc(NC(C)=O)nc1-2 | ? | 2% | 32µM* | -6% | ?
CCc1ccc(OCC(=O)NC(NC(=S)Nc2ccccc2C)C(Cl)(Cl)Cl)cc1 (stereo not given) | 5% | 14% | 6% | 1% | 5%
COc1ccc2[nH]cc(CCNc3nc(-c4ccccc4CN(C)C)nc4ccccc34)c2c1 | 5% | -7% | ? | -9% | ?
Cc1cccc(N=C2NC(=O)/C(=C3/C(=O)N(C)c4ccccc43)S2)c1C | 2% | -11% | 10µM* | -1% | ?
CCN(CCO)c1ccc(NC(=S)Nc2cccc(S(=O)(=O)N(C)C)c2)cc1 | ? | ? | 14µM* | -13% | ?
CC(C)(C)C1CCC(=NNc2ccc(S(N)(=O)=O)cc2[N+](=O)[O-])CC1 (stereo not given) | 11% | 9% | 13µM* | -1% | ?
Cc1ccc(N/N=C2\CC(=O)c3ccccc32)cc1Cl | ? | 3% | 7.1µM* | 1% | ?
O=C(c1ccco1)[C@@H]1[C@@H]2C(=O)N(c3ccc(F)cc3)C(=O)[C@@H]2[C@H]2C=Cc3ccccc3N21 | ? | 13% | 14µM* | 2% | -25%
Cc1sc(-n2cccc2)c(C(C)NC(=O)Nc2ccccc2Cl)c1C (stereo not given) | -11% | 4% | -5% | 3% | -24%
CCSC1=NC(=O)/C(=C2/C=Cc3ccccc3N2CC)S1 | 17% | 2% | 7.1µM* | -2% | ?
COc1ccc(/C=N/Nc2ccc([N+](=O)[O-])cc2S(=O)(=O)N2CCN(C)CC2)cc1 | -8% | -5% | ? | -8% | -7%
CC(C)=CCC/C(C)=C/C=C/C(C)=C/C=C/C(C)=C/C=C/C=C(C)/C=C/C=C(C)/C=C/C=C(\C)CCC=C(C)C | / | 0% | / | 0% | /
Oc1ccc(/C=N/Nc2ccnc3cc(Cl)ccc23)cc1O | 13% | -8% | 10µM* | -8% | 16µM*[quencher]
CCOC(=O)c1ccccc1NC(=O)N1CCOc2ccc(Cl)cc21 | -2% | -7% | 6% | 4.5µM*[quencher] | 3.2µM*[quencher]
COc1ccccc1N1CCN(S(=O)(=O)c2ccc3nc(-c4ccccc4)[nH]c3c2)CC1 | 22µM* | -1% | 8% | 2% | ?
